From PubChem BioAssay (NCI)
The panel holds about 83,000 compounds, 20% with a hit somewhere; the sample as a whole holds those more often.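 Cells were grown in 96-well plates and exposed to the test compound at a single concentration for 48 hours; results are reported as percent growth, with values below 10 considered active.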 Values without a mark were called inactive. The source made the active and inactive calls.

Experiments:
Experiment in all cases: NCI-60 one-dose screen, 48 h (100 = growth as untreated, 0 = no growth, -100 = all killed)
Conditions in all cases: 10 µM unless noted
SR leukemia = tested on: SR leukemia
RPMI-8226 leukemia = tested on: RPMI-8226 leukemia
OVCAR-8 ovarian = tested on: OVCAR-8 ovarian
OVCAR-5 ovarian = tested on: OVCAR-5 ovarian
OVCAR-4 ovarian = tested on: OVCAR-4 ovarian
SK-OV-3 ovarian = tested on: SK-OV-3 ovarian
IGROV1 ovarian = tested on: IGROV1 ovarian
OVCAR-3 ovarian = tested on: OVCAR-3 ovarian
HS 578T breast = tested on: HS 578T breast
NCI/ADR-RES ovarian = tested on: NCI/ADR-RES ovarian
T-47D breast = tested on: T-47D breast
BT-549 breast = tested on: BT-549 breast
MDA-MB-435 melanoma = tested on: MDA-MB-435 melanoma
SW-620 colon = tested on: SW-620 colon
MCF7 breast = tested on: MCF7 breast
HCT-116 colon = tested on: HCT-116 colon
HCC-2998 colon = tested on: HCC-2998 colon
KM12 colon = tested on: KM12 colon

Row | SMILES | growth (SR leukemia) | growth (RPMI-8226 leukemia) | growth (OVCAR-8 ovarian) | growth (OVCAR-5 ovarian) | growth (OVCAR-4 ovarian) | growth (SK-OV-3 ovarian) | growth (IGROV1 ovarian) | growth (OVCAR-3 ovarian) | growth (HS 578T breast) | growth (NCI/ADR-RES ovarian) | growth (T-47D breast) | growth (BT-549 breast) | growth (MDA-MB-435 melanoma) | growth (SW-620 colon) | growth (MCF7 breast) | growth (HCT-116 colon) | growth (HCC-2998 colon) | growth (KM12 colon)
1 | CCN(CC)Cc1cc(Nc2c3ccccc3nc3cc(Cl)ccc23)ccc1O | -37.1% (active) | -21.1% (active) | -60.1% (active) | -15.3% (active) | -97.8% (active) | -2.76% (active) | 2.96% (active) | -92.2% (active) | -30.9% (active) | -38.5% (active) | -68.2% (active) | -58% (active) | -92.7% (active) | -41% (active) | -60.7% (active) | -43% (active) | -100% (active) | -30% (active)
2 | CCCCCCCCCCNC(=O)CCl | 51.4% | 82.3% | 47.8% | 111% | 80.3% | 111% | 44.1% | 52.8% | 84.6% | 73% | 41.1% | 49% | 89.6% | 93.3% | 74.5% | 69.3% | 84.4% | 67.4%
3 | Cc1noc(C)c1-c1cc(O)cc(C(O)c2ccccc2)c1 (configuration not stated) | 27.1% | 14.9% | 38.6% | 73.3% | 32.5% | 43.7% | 46% | 46.7% | 33.7% | 59.2% | 47.1% | 64.7% | 43.9% | 72.1% | 20.9% | 58.1% | 62.2% | 53.1%
4 | COC(=S)SCN(CSC(=S)OC)c1ccc(Cl)cc1 | 123% | 73.1% | 91.3% | 97.1% | 87.6% | 91.6% | 95.4% | 104% | 88.4% | 79.1% | 70.1% | 65.8% | 95.3% | 99.1% | 73.5% | 79.7% | 100% | 98.2%
5 | NC1=CC(=O)C(=O)c2ccccc21 | 81.8% | 79.3% | 64.2% | 93.3% | 69.3% | 92.6% | 89.7% | 84.1% | 99.5% | 58.7% | 56.4% | 90.4% | -72.4% (active) | 98.9% | 86% | 63.4% | 95% | 95.7%
6 | CCN(CC)CCCC(C)N/C(=C1\C(=O)NC(=O)\C1=C(/NC(C)CCCN(CC)CC)c1cccc(OC)c1)c1cccc(OC)c1 (configuration not stated) | -25.1% (active) | -35.7% (active) | 5.58% (active) | 1.93% (active) | -23.3% (active) | 11.8% | -18.5% (active) | -11.3% (active) | 38.4% | 2.36% (active) | 48.6% | 2.98% (active) | -81.6% (active) | 0.116% (active) | 0.0378% (active) | 2.62% (active) | -89.2% (active) | 1.06% (active)
7 | Nc1ccc2c(c1)C(=O)NC2=O | 40.7% | 84.1% | 106% | 92.8% | 82.8% | 100% | 113% | 105% | 93.5% | 95.2% | 93.5% | 117% | 92.2% | 94.8% | 96.5% | 97.8% | 95.2% | 98.8%
8 | O=C(CCCCN1CCOCC1)Nc1ccc(Cn2nnc3c2C(=O)c2nnn(Cc4ccc(NC(=O)CCCCN5CCOCC5)cc4)c2C3=O)cc1 | -22.2% (active) | -18% (active) | -36.2% (active) | -23% (active) | -73.9% (active) | -68.2% (active) | -68.3% (active) | -58.2% (active) | 12.5% | 11% | -50.5% (active) | -94.7% (active) | -77% (active) | -50.1% (active) | -51.7% (active) | -91% (active) | -62.3% (active) | -36.2% (active)
9 | COc1ccc(/C=C2\N=C3Sc4cc(Cl)ccc4C(=O)N3C2=O)cc1 | 88.4% | 101% | 94.6% | 98.1% | 103% | 98.1% | 107% | 104% | 102% | 106% | 92% | 114% | 102% | 97.1% | 94.7% | 104% | 118% | 104%
